Laboratory results published in the supplement of paper PMC3334620.
The full ranking holds about 33,000 sequences; the median of “E-score (-0.5 to 0.5)” is about -0.0014, and the highest 2% start at about 0.25. The entries come from a sample that favours the highest values as a whole.

target: T1, Cad1 (UniProt P24813); experiment: PBM E-score (8-mer binding enrichment) (E-score (-0.5 to 0.5)); higher = stronger / more preferred TF binding; details: protein concentration: 100 nM; construct: GST-full length
T1 sequence: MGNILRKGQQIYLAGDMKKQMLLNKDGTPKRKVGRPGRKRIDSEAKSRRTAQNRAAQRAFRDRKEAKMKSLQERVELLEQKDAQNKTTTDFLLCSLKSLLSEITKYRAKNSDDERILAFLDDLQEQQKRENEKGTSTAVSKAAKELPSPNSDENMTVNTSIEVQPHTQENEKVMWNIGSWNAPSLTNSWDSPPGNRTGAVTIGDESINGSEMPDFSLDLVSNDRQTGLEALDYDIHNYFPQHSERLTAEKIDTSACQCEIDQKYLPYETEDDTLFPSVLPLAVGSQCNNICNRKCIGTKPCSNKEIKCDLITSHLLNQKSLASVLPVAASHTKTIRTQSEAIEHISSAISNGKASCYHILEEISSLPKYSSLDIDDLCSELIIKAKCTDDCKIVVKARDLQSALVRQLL
Description: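 Universal 'all 10-mer' protein binding microarrays (Agilent AMADID 015681) probed with GST-tagged S. cerevisiae TFs (full-length or DBD) made by in vitro transcription/translation (PURExpress), about 100-200 nM. Bound TF was detected with fluorescent anti-GST. Each ungapped 8-mer (which stands for itself and its reverse complement) is scored by the PBM enrichment score (E-score), a modified Wilcoxon-Mann-Whitney statistic from -0.5 to +0.5, computed with the Universal PBM Analysis Suite. Scale: above 0.35 generally sequence-specific binding.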

Going from CAGGCTAA to TAACCCGA, the “PBM E-score” value rises from -0.266 to -0.00699.

Going from GGCACCTA to AAGCCCAC, the “PBM E-score” value rises from -0.156 to -0.0637.

First: ACAGAACC
Second: AAGAACCA
The “PBM E-score” value of the first is higher: 0.0474 for the first, -0.00253 for the second.

Compared with GGCAACCC, GAACCTGC is higher in “PBM E-score” value: -0.174 for the first, -0.018 for the second.

Going from ATGCCTTC to CAATATTC, the “PBM E-score” value rises from -0.162 to 0.0508.

First: CGCTACTC
Second: CGATATTA
The “PBM E-score” value of the first is lower: 0.0265 for the first, 0.352 for the second.

Going from AAATATTG to CGATATTC, the “PBM E-score” value falls from 0.249 to 0.173.

Going from GGATATTA to AGCTACTA, the “PBM E-score” value falls from 0.163 to 0.0659.

First: CAATATTA
Second: AAATATTA
The “PBM E-score” value of the first is lower: 0.187 for the first, 0.298 for the second.

Compared with GAATATTC, AAATATTC is lower in “PBM E-score” value: 0.338 for the first, 0.249 for the second.

First: CGCTACTA
Second: CACCACAC
The “PBM E-score” value of the first is higher: 0.276 for the first, 0.151 for the second.

Going from AGCTCACT to ACAATAGA, the “PBM E-score” value falls from -0.0157 to -0.144.

First: GGAGCACC
Second: ATATATTA
The “PBM E-score” value of the first is lower: -0.0566 for the first, 0.368 for the second.

Compared with GTATATTA, CTATATTA is higher in “PBM E-score” value: 0.115 for the first, 0.241 for the second.

Compared with GCTAAGCC, AGACGCAC is higher in “PBM E-score” value: -0.109 for the first, 0.0398 for the second.

First: CGACCTAG
Second: CCAAATAA
The “PBM E-score” value of the first is lower: 0.0727 for the first, 0.15 for the second.

First: CTTACAAC
Second: CTTACAAG
The “PBM E-score” value of the first is higher: 0.118 for the first, 0.0333 for the second.

Compared with CTTACAAA, ATTACAAG is lower in “PBM E-score” value: 0.372 for the first, 0.0206 for the second.

Going from ATTACAAA to ATTACAAT, the “PBM E-score” value falls from 0.425 to 0.104.

Compared with ATATAAGA, AGCCCATA is lower in “PBM E-score” value: 0.22 for the first, -0.0468 for the second.

Going from AAGAAGCG to ATTCGCGC, the “PBM E-score” value rises from -0.184 to 0.17.

Going from CTTCGCGC to CAACGCGG, the “PBM E-score” value falls from 0.263 to 0.0152.

First: CAACGCGC
Second: CGGCGCGC
The “PBM E-score” value of the first is higher: 0.311 for the first, 0.258 for the second.

First: CAACGCGA
Second: CTGCGCGC
The “PBM E-score” value of the first is lower: 0.157 for the first, 0.302 for the second.

First: ATGCGCGC
Second: CTTCGCGA
The “PBM E-score” value of the first is higher: 0.238 for the first, 0.143 for the second.

First: CGGCGCGA
Second: CTGCGCGA
The “PBM E-score” value of the first is higher: 0.203 for the first, 0.13 for the second.

First: AGGCGCGC
Second: CAAGGGAC
The “PBM E-score” value of the first is higher: 0.161 for the first, -0.0828 for the second.

Compared with CGGCTGTA, ACCTCCGC is lower in “PBM E-score” value: -0.112 for the first, -0.116 for the second.

First: TCCCGCGA
Second: ACTCGTAG
The “PBM E-score” value of the first is higher: 0.0875 for the first, -0.103 for the second.

Compared with ATTCGTTA, CTTCGTAA is lower in “PBM E-score” value: 0.158 for the first, 0.0607 for the second.

First: ATTCGTAA
Second: ATTCGTTC
The “PBM E-score” value of the first is higher: 0.26 for the first, 0.09 for the second.

Compared with ACTCGTAT, ATTCGTTG is higher in “PBM E-score” value: 0.0214 for the first, 0.258 for the second.

Compared with GTTCGTAA, ACTCGTAA is higher in “PBM E-score” value: 0.119 for the first, 0.292 for the second.

First: AAGTTGCT
Second: TAAACCCA
The “PBM E-score” value of the first is lower: 0.0232 for the first, 0.119 for the second.

Going from CAGTTATA to ATTGCGCA, the “PBM E-score” value rises from -0.0494 to 0.103.

Compared with AATGCGCC, ATTGCGCC is lower in “PBM E-score” value: -0.00918 for the first, -0.061 for the second.

First: CATGCGCG
Second: CATGCGCA
The “PBM E-score” value of the first is higher: 0.202 for the first, 0.116 for the second.

First: AATGCGCG
Second: AATGCGCT
The “PBM E-score” value of the first is higher: 0.305 for the first, 0.0389 for the second.

Compared with ATTGCGCG, AATGCGCA is higher in “PBM E-score” value: 0.307 for the first, 0.342 for the second.

Going from AGGCAGAG to ACGTCGGG, the “PBM E-score” value falls from -0.0635 to -0.269.

First: CCCAGATA
Second: GCGGGATA
The “PBM E-score” value of the first is lower: -0.0901 for the first, 0.0173 for the second.

First: CCCGTATC
Second: ACATGACA
The “PBM E-score” value of the first is lower: -0.15 for the first, 0.159 for the second.

Going from GCATGACA to TCATGACA, the “PBM E-score” value rises from 0.0476 to 0.301.

Going from AGAAAGCC to TAACTGAA, the “PBM E-score” value rises from -0.051 to -0.0483.

Going from CATGTAAG to ACTGTAAG, the “PBM E-score” value rises from 0.129 to 0.167.

Compared with AACGTAAT, AATGTAAC is lower in “PBM E-score” value: 0.261 for the first, 0.0359 for the second.

First: AATGTAAA
Second: AACGTAAC
The “PBM E-score” value of the first is higher: 0.193 for the first, -0.00693 for the second.

Compared with AATGTAAG, AACGTAAA is lower in “PBM E-score” value: 0.264 for the first, 0.0278 for the second.

Going from AATGTAAT to AAAGTCGC, the “PBM E-score” value falls from 0.324 to 0.124.

First: GACGAAAA
Second: CACGAAAA
The “PBM E-score” value of the first is higher: 0.297 for the first, 0.161 for the second.

Going from AACGATAC to AACGATAT, the “PBM E-score” value rises from 0.0534 to 0.271.

First: AAAGATAC
Second: AAAGATAT
The “PBM E-score” value of the first is lower: -0.051 for the first, 0.277 for the second.

First: AACGATAG
Second: AAAGATAG
The “PBM E-score” value of the first is higher: 0.0593 for the first, 0.00786 for the second.

Going from AACGAAAT to AACGAAAC, the “PBM E-score” value falls from 0.303 to 0.187.

Going from AACGAAAG to TACGAAAA, the “PBM E-score” value falls from 0.0872 to 0.0721.

Compared with ACCATCTG, ACGCAGAC is higher in “PBM E-score” value: -0.0991 for the first, 0.0915 for the second.

First: GGAACTAC
Second: GAACGTTC
The “PBM E-score” value of the first is higher: -0.0515 for the first, -0.0713 for the second.

Compared with GACTGATC, CCTGCTAA is lower in “PBM E-score” value: -0.075 for the first, -0.128 for the second.

First: CCAACTGG
Second: CGCGAAAA
The “PBM E-score” value of the first is lower: 0.025 for the first, 0.246 for the second.

Compared with TGCGAAAA, CACGAACA is lower in “PBM E-score” value: 0.266 for the first, 0.249 for the second.

First: AACGAACG
Second: AACGAACA
The “PBM E-score” value of the first is lower: 0.0769 for the first, 0.269 for the second.

First: AGCGAAAA
Second: CCGAAGAG
The “PBM E-score” value of the first is lower: -0.0296 for the first, -0.0285 for the second.

Going from CTTCTGAA to CTCGGGCA, the “PBM E-score” value rises from 0.0469 to 0.0974.

Compared with AGTGTGGG, GCACGTGC is higher in “PBM E-score” value: -0.0209 for the first, 0.32 for the second.

First: CCACGTGC
Second: GCACGTGA
The “PBM E-score” value of the first is lower: 0.00023 for the first, 0.0273 for the second.

Compared with GTCAGACA, AAGGTCGT is lower in “PBM E-score” value: 0.116 for the first, 0.0718 for the second.

First: CCTAGACC
Second: GGTTAGAA
The “PBM E-score” value of the first is lower: -0.179 for the first, -0.111 for the second.

Going from AAGCTCGC to AAGCTCGA, the “PBM E-score” value rises from 0.224 to 0.263.

First: CAGCTCGA
Second: TTGGCAAA
The “PBM E-score” value of the first is lower: 0.0283 for the first, 0.121 for the second.

Compared with ATAGATTG, GACCCGGC is lower in “PBM E-score” value: 0.0192 for the first, -0.0968 for the second.

Compared with GCTGAGCC, AACGCTTC is higher in “PBM E-score” value: -0.119 for the first, -0.0949 for the second.

Compared with CATCAGCA, AATCAGCC is higher in “PBM E-score” value: 0.01 for the first, 0.0909 for the second.

Going from AATCAACA to TATCAACA, the “PBM E-score” value falls from 0.275 to 0.0364.

Compared with AATCAGCG, AATCAGCT is higher in “PBM E-score” value: 0.211 for the first, 0.274 for the second.

Compared with AATCAGCA, GATCAACA is lower in “PBM E-score” value: 0.258 for the first, 0.131 for the second.

Going from GATCAGCA to CGACAGCA, the “PBM E-score” value falls from 0.141 to 0.0252.

Going from AGTTCAGA to CAACATGA, the “PBM E-score” value rises from -0.104 to 0.144.

First: CACTAGAA
Second: GTTTGTCA
The “PBM E-score” value of the first is lower: -0.0573 for the first, 0.317 for the second.

Compared with CTTTGTTA, CTTTGTCC is lower in “PBM E-score” value: 0.222 for the first, 0.058 for the second.

Going from GTTTGTTA to GATTGTCA, the “PBM E-score” value falls from 0.202 to 0.117.

First: CTTTGTCA
Second: AAGATTAG
The “PBM E-score” value of the first is higher: 0.278 for the first, 0.144 for the second.

First: GTCTGCGA
Second: AGACCGGA
The “PBM E-score” value of the first is higher: 0.0486 for the first, -0.062 for the second.

Going from GTCGCGAC to TTCGCGAA, the “PBM E-score” value falls from 0.391 to 0.343.

First: CTCGCGAC
Second: GTCGCGAA
The “PBM E-score” value of the first is higher: 0.15 for the first, 0.0594 for the second.

Compared with ATCGCGAC, TCCGCGAA is higher in “PBM E-score” value: 0.195 for the first, 0.202 for the second.

Going from GGGCCTCA to ATCATTTC, the “PBM E-score” value rises from -0.0631 to 0.136.
